Experimental data reported in PubChem BioAssay (NCI).
The panel holds about 79,000 compounds, 15% with a hit somewhere; the sample as a whole holds those more often. No stated cut-off is given here; in the data, active means growth inhibition above about 70%; inactive means the rest.

Key:
[1] = NCI Yeast Anticancer Drug Screen. Data for the rad50 strain (AID 155);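 further: 0% = growth of vehicle-only cultures of the same strain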; conditions: S. cerevisiae rad50 strain growth inhibition; at 50.0 µM; stronger effect = higher value
Method in brief: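 A DNA repair-deficient yeast mutant serves as the test organism; compound-induced growth inhibition is calculated against vehicle-treated cells.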

[2] = NCI Yeast Anticancer Drug Screen. Data for the mec2-1 strain (AID 157); conditions: S. cerevisiae mec2-1 strain, at 50.0 µM, stronger effect = higher value
Method in brief: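 Growth inhibition is read against vehicle-treated controls after compound exposure of the mec2-1 yeast strain, which is defective in DNA damage repair or cell cycle control.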

[3] = NCI Yeast Anticancer Drug Screen. Data for the sgs1 mgt1 strain (AID 161);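 further: 0% = growth of cultures given vehicle only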; conditions: S. cerevisiae sgs1 mgt1 strain, at 50.0 µM, stronger effect = higher value
Method in brief: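 Growth of a repair-deficient yeast mutant was monitored after compound treatment and expressed as inhibition relative to vehicle-treated cultures.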

[4] = NCI Yeast Anticancer Drug Screen. Data for the cln2 rad14 strain (AID 165);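 further: 0% = growth equal to vehicle treated cultures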; conditions: S. cerevisiae cln2 rad14 strain, at 50.0 µM, stronger effect = higher value
Method in brief: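 Growth inhibition, relative to vehicle-treated controls, is the read-out. The test organism is a yeast strain with defined genetic alterations, cln2 rad14.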

[5] = NCI Yeast Anticancer Drug Screen. Data for the bub3 strain (AID 167); conditions: S. cerevisiae bub3 mutant strain, at 50.0 µM, stronger effect = higher value
Method in brief: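 Inhibition values come from growth of compound-treated mutant yeast normalised to vehicle-treated controls.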

[6] = NCI Yeast Anticancer Drug Screen. Data for the mlh1 rad18 strain (AID 175); conditions: S. cerevisiae mlh1 rad18 strain growth inhibition; at 50.0 µM; stronger effect = higher value
Method in brief: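 Cells of a genetically altered yeast strain, deficient in DNA damage repair, were treated with compound. Their growth was then compared with that of vehicle-treated cultures to give inhibition.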

Measured: growth inhibition

O=C(O)CCSc1nc2c(=O)[nH][nH]c(=O)c2n1Cc1ccccc1
inactive: [1] 7.2% | [2] -13.2% | [3] 7.05% | [4] -53.1% | [5] -0.75% | [6] 9.7%

Cc1ccccc1NC(=O)CSc1nnc(Cc2ccccc2)o1
inactive: [1] -15.3% | [2] -20.6% | [3] -36.8% | [4] -13.5% | [5] -33.8% | [6] -35.5%

c1cc[n+]2cc3c(ccc4cc5cccc[n+]5cc43)cc2c1
inactive: [1] 17.4% | [2] 11.1% | [3] 31.4% | [4] 58% | [5] -2.3% | [6] 11.6%

OC(c1ccoc1)c1cc2ccccc2s1 (stereo not given)
inactive: [1] 65% | [2] 23.2% | [3] 52.5% | [4] 22.2% | [5] 21.6% | [6] 36.7%

Fc1cccc2c1Cc1ccccc1-2
inactive: [1] 5.75% | [2] -8.65% | [3] -21.3% | [4] -58.7% | [5] -1.85% | [6] 17.3%

CC(=O)OCC1OC(N2C(c3ccccc3)=CC(c3ccco3)C(C#N)=C2S)C(OC(C)=O)C(OC(C)=O)C1OC(C)=O (stereo not given)
inactive: [1] 0.95% | [2] -11.2% | [3] 13.8% | [4] 12.7% | [5] 2.05% | [6] 27.2%

CO[Si](C)(OC)c1ccccc1
inactive: [1] -0.6% | [2] -23.8% | [3] -32.1% | [4] 13.2% | [5] -25.8% | [6] 2.75%

CC(=O)c1ccc(C(=O)O)cc1
inactive: [1] 13.7% | [2] -11.6% | [3] 2.45% | [4] -0.15% | [5] -4.3% | [6] 6.15%

COC1=CC(=O)C(C(C)=O)=C(O)C1=O
inactive: [1] 0.05% | [2] -7.95% | [3] -6.5% | [4] 4.7% | [5] -5.6% | [6] -4.05%

CCOC(=O)C(Cc1ccc(OC)c(C)c1)(NC(C)=O)C(=O)OCC
inactive: [1] -0.3% | [2] 5.1% | [3] -3.45% | [4] -14.2% | [5] 3.85% | [6] 6.4%

N/N=C(\C(=O)Nc1c(Cl)cc([N+](=O)[O-])cc1Cl)C(c1cnc2ccc([N+](=O)[O-])cc2n1)[N+](=O)[O-] (stereo not given)
inactive: [1] -38.7% | [2] 0.7% | [3] 10.4% | [4] 15.1% | [5] -23.5% | [6] -26.6%

O=C(O)c1c(-c2ccc(Cl)cc2)c(-c2ccc(Cl)cc2)nn(CCO)c1=O
inactive: [1] 33.8% | [2] 25.8% | [3] 33.4% | [4] 7.4% | [5] 1.5% | [6] 35.6%

O=C(O)CNc1ccccc1.[Cu+2]
inactive: [1] -38.5% | [2] -28.1% | [3] -51.5% | [4] 6.95% | [5] -35.9% | [6] -15.8%

NCCNCCCNC(=O)c1cc(-c2ccccc2)nc2ccccc12
inactive: [1] -18.8% | [2] -6.35% | [3] -1.7% | [4] -11.9% | [5] 14.9% | [6] -3.95%

COc1ccc(C(=O)OCc2ccccc2CN2CCOCC2)cc1
inactive: [1] 0.75% | [2] 12.5% | [3] -8.45% | [4] 30.3% | [5] -4.9% | [6] -26.4%

CCOC(=O)Cc1c(Cc2[nH]c(C(=O)OCc3ccccc3)c(CC(=O)OCC)c2CC(=O)OCC)[nH]c(C(=O)OCc2ccccc2)c1CC(=O)OCC
inactive: [1] -10.7% | [2] -21.6% | [3] -19% | [4] -3.1% | [5] -3.35% | [6] -17.3%

Nc1ccc(C2NC=CN2)cc1
inactive: [1] -12.1% | [2] -7.65% | [3] -0.7% | [4] 29.8% | [5] -3.15% | [6] -1.65%

CC1(C)CS(=O)(=O)C(=O)N1CCC(=O)O
inactive: [1] 9.8% | [2] 15.4% | [3] 7.8% | [4] 3.85% | [5] 6.45% | [6] 24.9%

C=C(COC(=O)C(C)C)[C@H]1Oc2ccc(C(C)=O)cc2[C@@H]1OC(=O)C(C)C
inactive: [1] -11.5% | [2] -3.9% | [3] -15.9% | [4] -9.55% | [5] 0.45% | [6] -23.1%

S=C(NCN1CCOCC1)NCN1CCOCC1
inactive: [1] -14.8% | [2] 5.75% | [3] -5.2% | [4] -2.7% | [5] 2.05% | [6] -16%

CCCCCOC(=O)CC(c1ccccc1)N1CCCCC1 (stereo not given)
inactive: [1] 32.5% | [2] -6.65% | [3] 19.1% | [4] -23% | [5] 23.3% | [6] 6.4%

CN(C)CCOc1c(Cc2ccccc2)ccc2cccnc12
inactive: [1] -1.65% | [2] 5.15% | [3] 3.05% | [4] -2.9% | [5] 1% | [6] 5.05%

CSCCC(Nc1ncnc2nc[nH]c12)C(=O)O (stereo not given)
inactive: [1] -9.7% | [2] 3.05% | [3] 3.6% | [4] -12.7% | [5] 0.9% | [6] -9.5%

O=S(=O)([O-])c1ccc2c(c1)-c1nc-2nc2[n-]c(nc3nc(nc4[n-]c(n1)c1ccc(S(=O)(=O)[O-])cc41)-c1cc(S(=O)(=O)[O-])ccc1-3)c1ccc(S(=O)(=O)[O-])cc21.[Cu+2].[Na+]
inactive: [1] -13.7% | [2] -40.1% | [3] -23.8% | [4] -16.2% | [5] -34% | [6] -94.2%

CCOC(=O)c1ccc(N)cc1
inactive: [1] 19.2% | [2] 20.1% | [3] -3.1% | [4] -9.55% | [5] -18.6% | [6] -1.8%

CCCCCCCC(=O)OCC(=O)c1ccc(-c2ccccc2)cc1
inactive: [1] -24.8% | [2] -1.6% | [3] 2.85% | [4] -28.6% | [5] 11.5% | [6] 3.1%

C[C@]12CCC(=O)C=C1CC[C@@H]1[C@@H]2[C@@H](O)C[C@@]2(C)[C@H]1CC[C@]2(O)C(=O)CO
inactive: [1] 12.7% | [2] 2.25% | [3] -31.6% | [4] 7% | [5] -30.1% | [6] -35%

CCOC(=O)c1ccc(NC(=O)/C=C/c2ccccc2)cc1
inactive: [1] -4.55% | [2] 11.4% | [3] 17.4% | [4] -24.3% | [5] 30.1% | [6] 6.3%

COc1ccc2c3c([nH]c2c1)C(C)N(S(=O)(=O)c1ccccc1)CC3 (stereo not given)
inactive: [1] -8.1% | [2] -0.9% | [3] -2.65% | [4] -4.9% | [5] 8.45% | [6] 5.7%

CC12C=C[C@]3(CC[C@@H]4[C@@](C)(CO)CCC[C@]4(C)C3CC1)C2 (stereo not given in full)
inactive: [1] 13.4% | [2] -2.7% | [3] 12.9% | [4] 8.25% | [5] 15.3% | [6] 7.6%

Cn1cnc(CCc2ccccc2)n1
inactive: [1] -8.95% | [2] -3.05% | [3] -24.2% | [4] -19% | [5] -24.1% | [6] -11.2%

CCOc1c(N=Nc2ccccc2OC)c(-c2ccccc2)nn1C(=S)S
inactive: [1] 33.4% | [2] 42% | [3] 24.8% | [4] 5.75% | [5] 66.7% | [6] 18.9%

COc1ccc(NC(=O)N(C)Cc2ccccc2Cl)cc1
inactive: [1] -0.35% | [2] -10.8% | [3] 1.9% | [4] -12.6% | [5] 11.2% | [6] 0.4%

CC(C)CC1=C(N(C)C)C(=O)C=C(N(C)C)C1=O
inactive: [1] -0.35% | [2] -9.4% | [3] 10.2% | [4] -5.65% | [5] -9.85% | [6] -13.4%

O=C(NNC(=O)c1cccc2ccccc12)c1ccccc1F
inactive: [1] -16.6% | [2] -12.6% | [3] -13.9% | [4] 1.35% | [5] -11.6% | [6] -15.9%

C[N+]1(C)N=C([O-])N(c2ccccc2F)C1=O
inactive: [1] 7.15% | [2] -7.35% | [3] 2.7% | [4] -17.1% | [5] -2.15% | [6] -0.7%

Cc1ccc(O)c(C(=O)c2ccc(Cl)c(Cl)c2)c1
inactive: [1] 8.45% | [2] 13.9% | [3] 54.2% | [4] -0.9% | [5] 58.1% | [6] 11.2%

CCCCCCCCCCCC(=O)OCC1OC(n2cc(F)c(=O)[nH]c2=O)C(N)C(OC(=O)CCCCCCCCCCC)C1O (stereo not given)
inactive: [1] -9% | [2] -34.9% | [3] -51.6% | [4] 4.2% | [5] -34.9% | [6] -45.5%

CN(C)c1nc(N/N=C\C(O)C(O)C(O)C(O)CO)nc(N(C)C)n1 (stereo not given)
inactive: [1] -1.55% | [2] 2.45% | [3] -7.1% | [4] 1.15% | [5] 32.1% | [6] 9%

CS(=O)(=O)C(C#N)c1nc2ccccc2nc1Cl (stereo not given)
inactive: [1] -20.6% | [2] -17.7% | [3] -53.1% | [4] -9.6% | [5] -42% | [6] -30.6%
